Some test systems named below: NCI-H23 lung; NCI-H226 lung; HOP-62 NSCLC; NCI-H460 lung; HOP-92 NSCLC; NCI-H522 lung; A549/ATCC NSCLC; 786-0 renal; DU-145 prostate; K-562 leukemia; MALME-3M melanoma; MDA-MB-231 breast; RXF 393 renal; SF-268 CNS; SF-295 CNS; SF-539 CNS; UACC-257 melanoma; M14 melanoma; COLO 205 colon.
What all share (experiment): NCI-60 one-dose screen, 48 h (100 = growth as untreated, 0 = no growth, -100 = all killed)
What all share (details): 10 µM unless noted

In PubChem BioAssay (NCI) one finds growth data, which are given here for eight compounds.

This is part of a sample that, as a whole, favours compounds with a hit. Of some 83,000 tested, about 20% had one in any assay.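 Step 1: grow cells in 96-well plates. Step 2: add test compound at a single concentration. Step 3: incubate 48 h. Step 4: record percent growth.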 Unmarked numbers belong to inactive results. The source made the active and inactive calls. Rule for the calls: active = growth percent below 10; inactive = the rest.

As to `Cn1cc(-c2nonc2-c2c[nH]c3ccccc23)c2ccccc21`, the growth with NCI-H23 lung was 29.7%; in the test on NCI-H226 lung, 44.5%; in the test on HOP-62 NSCLC it was 14.3%; with NCI-H460 lung, 4.95% (active); in the test on HOP-92 NSCLC, 5.1% (active); with NCI-H522 lung, -5.43% (active). The growth is 18.3% in the test on A549/ATCC NSCLC; 23% with 786-0 renal; 17.4% in the test on DU-145 prostate; 5.23% (active) in the test on K-562 leukemia; 42.9% in the test on MALME-3M melanoma; 0.833% (active) in the test on MDA-MB-231 breast. Also, the growth in the test on RXF 393 renal was -3.69% (active); with SF-268 CNS, 25.8%; in the test on SF-295 CNS, 8.43% (active); with SF-539 CNS it was -35.4% (active); in the test with UACC-257 melanoma, 33.2%; in the test with M14 melanoma it was 7.06% (active).

Consider `CCc1cccc(Sc2cc(C(=O)N3Cc4ccc(OCCN(C)C)cc4C3)ccc2O)c1`, for which the growth with NCI-H23 lung is 41.2%; in the test on NCI-H226 lung, 89.3%; in the test on HOP-62 NSCLC it was 71.5%; in the test with NCI-H460 lung it was 38.9%; in the test on HOP-92 NSCLC, 57.1%; with NCI-H522 lung it was 66.8%. Further, the growth in the test with A549/ATCC NSCLC is 43.1%; in the test on 786-0 renal, 70.6%; in the test on COLO 205 colon, 109%; with DU-145 prostate, 38.9%; in the test on K-562 leukemia, 22%; in the test on MALME-3M melanoma, 57.3%. The growth in the test on MDA-MB-231 breast is 80%; in the test with RXF 393 renal it was 72.2%; in the test with SF-268 CNS, 63.8%; with SF-295 CNS, 78.4%; with SF-539 CNS, 89%; in the test on UACC-257 melanoma, 63.3%. In addition, in the test with M14 melanoma, the growth is 78.1%.

As for `CCC(C)Nc1ccc(NC(C)CC)cc1` (stereo not given), the growth with NCI-H23 lung was 74.5%; in the test with NCI-H226 lung, 91.3%; in the test on HOP-62 NSCLC, 84.8%; with NCI-H460 lung, 101%; in the test with HOP-92 NSCLC, 90.5%; with NCI-H522 lung, 54.9%. The growth is 94.7% in the test on A549/ATCC NSCLC; 74% with 786-0 renal; 9.48% (active) in the test on COLO 205 colon; 109% in the test on DU-145 prostate; 54.2% in the test on K-562 leukemia; 73.4% in the test with MALME-3M melanoma. The growth was 82% in the test on MDA-MB-231 breast; 81.8% in the test with RXF 393 renal; 96.6% in the test on SF-268 CNS; 111% in the test with SF-295 CNS; 90.7% with SF-539 CNS; 21.1% in the test on UACC-257 melanoma.

In the case of `CCN1CCN(CC(=O)Nc2nc3ccc(NCc4ccc(Br)cc4)cc3s2)CC1`, the growth with NCI-H23 lung is 70.4%; in the test on NCI-H226 lung, 64.6%; in the test with HOP-62 NSCLC, 64.8%; in the test on NCI-H460 lung it was 26.3%; with HOP-92 NSCLC, 40.9%; with NCI-H522 lung, 99.5%. Also, the growth in the test with A549/ATCC NSCLC was 64.5%; in the test with 786-0 renal it was 61.3%; in the test with COLO 205 colon, -48.9% (active); in the test with DU-145 prostate it was 83.9%; in the test with K-562 leukemia, -49.7% (active); in the test on MALME-3M melanoma it was -68.2% (active). Also, the growth with MDA-MB-231 breast is 45.6%; with RXF 393 renal, 63.9%; in the test with SF-268 CNS, 72.1%; in the test with SF-295 CNS it was 86.4%; with SF-539 CNS, 39.2%; with UACC-257 melanoma, 17.7%. Moreover, the growth in the test with M14 melanoma is -56.2% (active).

Take `O=C(CN1C(=O)/C(=C/c2ccco2)SC1=S)NCCc1c[nH]c2ccc(F)cc12`: the growth in the test on NCI-H23 lung was 94.7%; in the test on NCI-H226 lung, 92.4%; in the test with HOP-62 NSCLC it was 117%; with NCI-H460 lung it was 103%; in the test with HOP-92 NSCLC, 102%; with NCI-H522 lung, 82.5%. Besides, the growth was 102% with A549/ATCC NSCLC; 104% in the test on 786-0 renal; 115% in the test on COLO 205 colon; 108% in the test on DU-145 prostate; 101% in the test on K-562 leukemia; 108% in the test with MALME-3M melanoma. In addition, the growth with MDA-MB-231 breast is 102%; in the test on RXF 393 renal, 110%; in the test with SF-268 CNS, 93.6%; in the test on SF-295 CNS, 99.4%; with SF-539 CNS, 95.2%; with UACC-257 melanoma, 113%. The growth in the test on M14 melanoma was 106%.

For `Oc1c(Cl)cc(Cl)c2ccc(Cn3cc(-c4cccc(C(F)(F)F)c4)nn3)nc12`, the growth in the test with NCI-H23 lung is 90%; with NCI-H226 lung it was 90.1%; with HOP-62 NSCLC, 97.5%; with NCI-H460 lung it was 101%; in the test on HOP-92 NSCLC, 55.8%; in the test with NCI-H522 lung it was -3.26% (active). Besides, the growth was 97.9% in the test on A549/ATCC NSCLC; 95.6% in the test on 786-0 renal; 92.9% in the test with COLO 205 colon; 63% with DU-145 prostate; 5.87% (active) in the test with K-562 leukemia; 75.8% in the test on MALME-3M melanoma. In addition, the growth in the test with MDA-MB-231 breast is 101%; with RXF 393 renal, 33.7%; with SF-268 CNS it was 88.9%; with SF-295 CNS, 99%; with SF-539 CNS, 75.2%; in the test on UACC-257 melanoma, 69.1%. Also, the growth with M14 melanoma was 62.4%.

In the case of `O=P(O)(O)OCC1OC(n2cnc3c(NCc4ccccc4)ncnc32)C(O)C1O` (stereo not given), the growth in the test on NCI-H23 lung is 17.8%; with NCI-H226 lung, 21.1%; with HOP-62 NSCLC it was 29.9%; with NCI-H460 lung, 94.3%; in the test with HOP-92 NSCLC, 22.3%; in the test with NCI-H522 lung it was 0.67% (active). Also, the growth was 55.1% in the test with A549/ATCC NSCLC; 21.3% in the test on 786-0 renal; 11.2% with COLO 205 colon; -50.3% (active) in the test on DU-145 prostate; 60.8% with K-562 leukemia; 80.9% in the test with MALME-3M melanoma. For the same compound, the growth is 10.6% with MDA-MB-231 breast; -0.932% (active) with RXF 393 renal; 36.3% in the test with SF-268 CNS; 52.4% in the test with SF-295 CNS; 6.39% (active) with SF-539 CNS; 115% in the test with UACC-257 melanoma. Also, in the test with M14 melanoma, the growth is 29.4%.

In the case of `CC(CN)[C@@H]1CC[C@]2(CO)CC[C@]3(C)[C@H](CC[C@@H]4[C@@]5(C)CCC(N)C(C)(C)[C@@H]5CC[C@]43C)[C@@H]12` (stereo not given in full), the growth is -29.1% (active) in the test with NCI-H23 lung; 85.2% in the test on NCI-H226 lung; -48.1% (active) with HOP-62 NSCLC; -80% (active) in the test on NCI-H460 lung; 70.9% in the test with HOP-92 NSCLC; -50.4% (active) with NCI-H522 lung. Further, the growth with A549/ATCC NSCLC is -89.3% (active); in the test with 786-0 renal it was -63.1% (active); with COLO 205 colon, 32.8%; in the test on DU-145 prostate, -87.9% (active); in the test on K-562 leukemia, -55.8% (active); with MALME-3M melanoma, 74.2%. Further, the growth is -68.5% (active) in the test on MDA-MB-231 breast; 53.1% in the test with RXF 393 renal; -60.9% (active) in the test on SF-268 CNS; 56.9% in the test on SF-295 CNS; 42.2% in the test on SF-539 CNS; 78.1% in the test with UACC-257 melanoma. Besides, the growth in the test on M14 melanoma is 11.8%.
